# High-throughput results (PubChem)
# This is one part of a sample in which hits are shown more often than they occur.
# Pf Dd2 growth: qHTS Primary assay for Inhibitors of Plasmodium falciparum Dd2 growth in vitro; P. falciparum Dd2 growth, SYBR Green, 72 h; Potency, µM (titrated, usually from 28.9 µM), for the others: at the top dose activity, negative = inhibition, most hits filed as inhibitors; 120,000 tested, 4.3% active; active means well fitted inhibition curve with a large enough effect;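 further: plate controls were DMSO vehicle for no effect and reference drug for full effect; nearly all actives have a fitted effect of over 65% in size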
#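 Readout: SYBR Green fluorescence, 485 nm excitation, 535 nm emission, after ~16 h lysis at 37C. Before that, Dd2-infected red cells (2.5% hematocrit) grew 72 h with compound, 29 uM top final concentration.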
# An asterisk follows results filed as active; i = inactive; [ ] = remark or other dose. Potency means the concentration at half of the fitted maximal effect.
SMILES,Pf Dd2 growth
Cc1nnnn1CCCN1CCC2(CC1)CNC(C(=O)O)C2 (configuration not stated),-4%
O=C1CC(c2ccccc2)N(Cc2ccc(C(F)(F)F)cc2)CCCCCN1 (configuration not stated),-13%
O=C(NCc1ccco1)[C@H]1CN(Cc2ccccc2)C[C@H]1C(=O)O,-15%
C=Cc1ccc(Cn2c(C(=O)O)c(CNCCc3ccco3)c3ccc(C)cc32)cc1,-22%
Cc1cccc(C)c1NC(=O)Cn1nc2c(cc1=O)CCCCC2,i
O=C1NCc2ccccc2CC12CCN(CC1CC=CCC1)C2 (configuration not stated),-14%
CC1=C[C@@H](CN2CCC[C@H]2CO)[C@H](C(C)C)C[C@H]1Cc1nnc(-c2ccc(N(C)C)cc2)o1,1.4µM*
Cc1ccc(CCNC(=O)c2cc3c(N4CCCC4)nc(C)cn3n2)cc1,-12%
CSc1ccc(-c2cccc(C=O)c2)cc1,-11%[44.1 µM]
O=C1CCN(C(=O)CC2CCCCC2)CCCOCCN1,8%
COc1ccc(CN2CCc3n[nH]c(=O)n3CC2)c(Cl)c1OC,21%
Cc1cc(C)cc(-c2ccccc2C=O)c1,-3%[44.1 µM]
O=C(O)C[C@@H]1CCN(C(=O)COc2ccccc2)C[C@@H]1CCN1CCC(n2c(=O)[nH]c3ccccc32)CC1,-13%
CCN(CC)S(=O)(=O)c1cccc(C(=O)Nc2ccccc2C(=O)Nc2ccc(OC)cc2)c1,7.1µM*
Cc1ccc(CNC(=O)N2CCCN(S(C)(=O)=O)C(c3ccccc3)CC(=O)NCC2)cc1 (configuration not stated),-19%
CCCNC(=O)O[C@@H]1CC[C@]2(C)C(CC[C@@H](O)[C@H]2CC(=O)NCc2ccccc2)[C@]1(C)CO (some centres not stated),i
CCCn1c2ccccc2c2cnn(CC(=O)N3CCN(c4ccccc4F)CC3)c(=O)c21,i
COc1cccc(CNC(=O)c2ccc3c(c2)N(Cc2ccc(F)cc2Cl)C(=O)c2ccccc2S3)c1,11µM*
CCc1cc(=O)n(CC(=O)Nc2ccc(Br)cc2F)c(N2CCOCC2)n1,i
CCCCN(C)CC(O)Cn1cc(/C=C/C(=O)c2ccc(C)cc2)c2ccccc21 (configuration not stated),2.5µM*
CC(CNC(=O)Cn1c(-c2cccs2)cc2ccccc21)c1ccccc1 (configuration not stated),11µM*
CSc1ccc(C(C(=O)O)N2CCN(Cc3csc(C)n3)CC2)cc1 (configuration not stated),8%
COc1ccc(NC(=O)CCC2CCCN(C(=O)c3ncoc3C)C2)c(C)c1 (configuration not stated),31%
Cc1noc(C)c1[S+](=O)([O-])N1CCc2nc(C(C)C)nc(-c3ccc(O)cc3)c2C1,10µM*
COc1ccc(OC)c(C2NC(=O)NC(C)=C2C(=O)Nc2ccc(F)cc2)c1 (configuration not stated),-12%
SMILES,Pf Dd2 growth
O=C(c1ccco1)N1CCN(CC2(O)CCNC2)CC1 (configuration not stated),-4%
Cc1ccc(C(=O)NCc2nnc3ccc(-c4ccc(Cl)cc4)nn23)s1,i
Cc1ccc(NC(=O)N2CCC(c3cc(-c4cccc(C)c4)n[nH]3)CC2)cc1,-35%
COc1ccc(CN2CCc3oc(C)c(C(=O)NC4CCN(C)CC4)c3C2)cc1,10µM*
O=C(NC1CCC(O)CC1)c1ccc2c(c1)OCCN(c1ccccc1)C2 (configuration not stated),i
CCOc1ccc(NC(=O)Cn2ccn3nc(-c4ccc(F)cc4)c(CO)c3c2=O)cc1,-2%
COc1ccc(OC)c(NC(=O)c2ccc3c(SCC(=O)O)c4c(nc3c2)CCCC4)c1,10µM*
CC(=O)NC1(C)CCN(Cc2cnc(-c3cccc(F)c3)s2)CC1,i
CCOC(=O)c1[nH]c(C)c(CCC(=O)N2CCN(c3ccc(Cl)cc3)CC2)c1C,3.5µM*
CCN(CC)Cc1nc(C2(O)CCN(CC3CC3)CC2)cs1,-22%[44.1 µM]
COc1cccc(C(=O)NCc2nnc3c(-c4nc(C)no4)cccn23)c1,-30%
CCC(=O)N1CCC2(CC1)CC(Cc1nc(CCOC)no1)CCO2 (configuration not stated),8%
COCCCNC(=O)CCCN1C(=O)COc2ccc(C(=O)COc3ccc(C)c(C)c3)cc21,-12%
CS(=O)(=O)N1CC(C(=O)Nc2ccc(N3CCOCC3)cc2)C2(CCCCC2)C1 (configuration not stated),-8%
Cc1ccsc1CN1CCc2n[nH]c(=O)n2CC1,i
CCn1cc(C(=O)N2CCN(c3ccc(C)cc3)C(C)C2)c(=O)c2cc(S(=O)(=O)N3CCCC3)ccc21 (configuration not stated),20%
O[C@@H]1[C@@H](Cn2cc(-c3cccnc3)nn2)C[C@@H](NC2CCOCC2)[C@@H]1O,-13%
CCCSc1oc(-c2cccs2)nc1S(=O)(=O)c1ccc(C)cc1,-21%
O=C(Nc1ccccc1)N1CC(n2cc(C(=O)N3CCOCC3)nn2)C1,24%
CCN(C(=O)CSc1nc(-c2ccc(C(C)C)cc2)no1)c1ccccc1,1.1µM*
CN1CC(=O)N(C2CCCNC2)Cc2c1ncnc2N(C)Cc1ccc(F)cc1 (configuration not stated),5%
CC1=C[C@@H](CN2CCC(C(N)=O)CC2)[C@H](C(C)C)C[C@H]1Cc1nnc(-c2ccc(N(C)C)cc2)o1,3.5µM*
CCOC(=O)c1c(C)oc2nc(C)nc(NCCc3ccc(C)cc3)c12,-10%
CCO[C@H]1CN(C(=O)C2CCN(C(=O)c3ccccc3Cl)CC2)C[C@@H]1O,3%
O=C(Nc1cccc(Cl)c1)[C@@H]1C[C@@H](c2ccc(F)cc2)N([S+](=O)([O-])c2ccccc2)C1,-3%
SMILES,Pf Dd2 growth
Cc1cc(=O)n(CC(=O)NCc2cccs2)c(N(C)Cc2ccccc2)n1,-45%
CC(=O)c1cccc(NC(=O)Nc2cc3c(cc2N2CCCC2)n(C)c(=O)n3C)c1,i
COc1ccc(C)cc1NC(=O)N1CCCC1c1nncn1C1CCCC1 (configuration not stated),-22%
COc1ccc(N2CC3CCC(C2)N3Cc2ccc(-c3ccccc3)cc2)cc1,9%
COC1CCOC2(CCN(C(=O)c3cccs3)CC2)C1 (configuration not stated),i
COCC1CN(C(=O)Cc2ccccc2F)CC12CCNCC2 (configuration not stated),i
O=C(NCCc1ccc(Cl)cc1)c1ccc(Cn2c(=O)[nH]c3ccccc3c2=O)cc1,-19%
COc1ccc(-c2ccc3nc(-c4ccccc4)oc3c2)c(OC)c1OC,i
CC1(CNCc2ccccc2)COc2ccc(C(=O)N3CC(O)C3)cc2N1 (configuration not stated),-16%[44.1 µM]
